The campaign covered roughly 330,000 compounds. About 7,700 (2.3%) were called active. Roughly 26% stayed inconclusive and do not appear here. Calls come from the whole dose curve; as a rule, active = well fitted inhibition curve with a large enough effect; inconclusive = small, poorly fitted or top-dose-only effect, or effect the other way; inactive = flat fitted curve, though single readings scatter. The entries come from a sample that favours actives as a whole. Where a call stands in place of a potency, no number is given.
Assay: qHTS screen for small molecules that inhibit ELG1-dependent DNA repair in human embryonic kidney (HEK293T) cells expressing luciferase-tagged ELG1; note: nearly all actives have a fitted effect of over 55% in size
Conditions: HEK293T ELG1-luciferase reporter, luminescence, 16 h, DNA damage induced by 5-fluorouridine; series mostly up to 46.1 µM
In short: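 In this reporter screen, reduction of luminescence relative to DMSO vehicle indicated activity. Compounds and 5-fluorouridine were added together to 2,000 cells per well, incubated for 16 hr at 37 °C, then developed with ONE-Glo.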
Potency is the fitted concentration of half-maximal effect.

SMILES	Potency
CN(C(=O)COc1ccccc1)c1nnc(-c2ccncc2)s1	inactive
O=C(CNC(=O)c1ccccc1Br)NCCSc1ccc(Br)cc1	inactive
COc1cc(/C=C/C(=O)N2c3ccccc3Sc3ccc(C(F)(F)F)cc32)cc(OC)c1OC	9.2 µM (active)
COc1ccccc1NC(=O)COC(=O)CNC(=O)C1CCCCC1	inactive
C=CCn1c(SCC(=O)Nc2nc3ccccc3s2)nnc1-c1ccccc1O	inactive
COc1ccccc1N(C)C(=O)c1cc(S(=O)(=O)N2CCc3ccccc32)cn1C	inactive
Cc1ccccc1NC(=O)NC1(C(=O)N2CCCC2)CCCCC1	inactive
COc1ccc2c(c1OC)C(=O)OC2Nc1nc(-c2ccccc2)cs1 (configuration not stated)	9.2 µM (active)
CN1CCN(C(c2cc3cc4c(cc3[nH]c2=O)OCCO4)c2nnnn2C2CCCC2)CC1 (configuration not stated)	inactive
COc1ccc(S(=O)(=O)NCC(=O)NC2CC2)cc1OC	inactive
O=C(COc1ccccc1F)NNC(=O)c1cc(Br)ccc1Cl	inactive
CCCOc1ccc(C(=O)C(CCC(CNCC)C(=O)c2ccc(OCCC)cc2)CNCC)cc1 (configuration not stated)	23.1 µM (active)
CC(=O)N1CCN(c2ccccc2NC(=S)NC(=O)c2cc3ccccc3o2)CC1	inactive
CCC(=O)Nc1ccc(C(=O)N2CCN(C(=O)c3ccco3)CC2)cc1	inactive
COc1ccc(C(C)(C)C)cc1NC(=O)CCN1C(=O)C2CCCCC2C1=O (configuration not stated)	inactive
O=C(C1CCC(=O)N(C2CC2)C1)N1CCN(c2ccc(Cl)cc2)CC1 (configuration not stated)	inactive
COc1ccc(CN(C)C(=O)c2cc(-c3ccc(C)cc3C)nc3ccccc23)c(OC)c1OC	8.2 µM (active)
C=CCn1c(SCC(=O)NC(=O)Cc2ccccc2)nc2ccccc2c1=O	inactive
Cc1ccc(S(=O)(=O)NC[C@H]2O[C@@H](n3cnc4c(N)ncnc43)[C@H](O)[C@@H]2O)s1	inactive
CCc1cccc(C)c1NS(=O)(=O)c1cc(Br)cnc1N	inactive
Cc1c(C(=O)N2CCCC2)c(S(=O)(=O)NCC(C)c2ccccc2)c(C)n1C (configuration not stated)	inactive
Cc1ccc(C)c(OCC(=O)N2CCN(C(=O)c3ccco3)CC2)c1	inactive
O=C(c1ccc(Cl)nc1)N1CCN(S(=O)(=O)c2ccc3c(c2)OCCO3)CC1	inactive
COc1ccc(C(=O)OCC(=O)c2cc(C)n(CC3CCCO3)c2C)cc1[N+](=O)[O-] (configuration not stated)	inactive
CCn1c(NCCc2ccc(OC)c(OC)c2)nc2c1c(=O)n(C)c(=O)n2C	11.6 µM (active)

SMILES	Potency
CN(C(=O)CN1C(=O)/C(=C/c2ccc(Cl)cc2)SC1=S)C1CCS(=O)(=O)C1 (configuration not stated)	inactive
CC1(C)Cc2cccc(OCC(=O)NCc3ccccc3)c2O1	inactive
CC(=O)c1cccc(NC(=O)C2CCN(C(=O)c3ccccc3Cl)CC2)c1	inactive
CC(=O)NCCc1ccc(S(=O)(=O)Nc2ccc(C)c(S(=O)(=O)N3CCOCC3)c2)cc1	inactive
COc1ccc(C=C(C#N)C#N)c(CSc2ccccn2)c1	inactive
Cc1cccc(NS(=O)(=O)c2ccc(C)c(C(=O)NCC(c3ccccc3)N(C)C)c2)c1 (configuration not stated)	inactive
COc1ccc(C(=O)Nc2ccccc2C(=O)N2CCN(c3ccccc3)CC2)cc1	inactive
Cc1cccc(NC(=O)c2ccc3c(=O)n(CC4CCCO4)c(=S)[nH]c3c2)c1 (configuration not stated)	16.4 µM (active)
O=C(Nc1cc(Cl)cc(Cl)c1)C(NCCCO)c1ccccc1 (configuration not stated)	inactive
C/C=C/C(=O)Nc1ccc(N2CCN(c3ccc(C(F)(F)F)cn3)CC2)nc1	inactive
Cc1nc(C(=O)Nc2ccc(Cl)cc2)sc1C1(C)CC(c2ccccc2)=NO1 (configuration not stated)	18.3 µM (active)
O=C(COC(=O)c1ccccc1Cl)NC1CCCCCCC1	inactive
COC(=O)C1CCN(C(=O)NC2CC(=O)N(c3ccc4c(c3)OCCO4)C2)CC1 (configuration not stated)	inactive
COc1ccc(NS(=O)(=O)c2ccc(C)c(C(=O)NCC(c3cccs3)N3CCOCC3)c2)cc1 (configuration not stated)	inactive
CCc1noc(C)c1C(=O)Nc1nc2ccc(OC)cc2s1	inactive
Cn1cc(CCC(=O)NC2CC2)c2ccccc21	inactive
CCN(CC(=O)NCCc1ccccc1)S(=O)(=O)c1ccc(C)cc1	inactive
OCCCNc1nccc(-c2cc(Nc3cccc(Cl)c3)ncn2)n1	0.92 µM (active)
O=C(COC(=O)CCCN1C(=O)c2cccc3cccc(c23)C1=O)NC1CCS(=O)(=O)C1 (configuration not stated)	inactive
CCn1c(SCc2ccccc2)nc2c(c1=O)SCC2	inactive
COc1cccc2c(N/N=C/c3ccco3)cc(C)nc12	inactive
Cc1c(NC(=O)CN(C)CC(=O)Nc2ccc(F)c(F)c2F)c(=O)n(-c2ccccc2)n1C	inactive
CCn1nc(C(=O)NNC(=O)C2CSC3(C)CCC(=O)N23)c2ccccc2c1=O (configuration not stated)	inactive
O=C(Cn1ncc2c3ccccc3n(Cc3ccccc3)c2c1=O)NCCCN1CCOCC1	inactive
CCC(C(=O)NC1CCCC1)N(C(=O)Cn1nnc(-c2ccc(C)o2)n1)c1ccc(OC)c(OC)c1 (configuration not stated)	inactive

SMILES	Potency
O=C(CN1CCCCC1)N1c2ccccc2Sc2ccc(C(F)(F)F)cc21	inactive
O=C(O)c1ccc(NC(=O)c2cn(-c3ccccc3)nc2-c2ccc(Cl)cc2)cc1	inactive
COC(=O)c1cc(NC(=O)c2cc(C(C)(C)C)nn2Cc2cccc(C)c2)ccc1N1CCOCC1	16.4 µM (active)
C=CCOC(=O)C1=C(C)NC(C)=C(C(=O)OCC=C)C1c1cccs1	inactive
Cc1cc(NC(=O)CSc2nnc(-c3ccco3)n2N)no1	inactive
COc1cccc(CNC(=O)C2CCCN(c3ncnc4c3nc3n4CCCCC3)C2)c1 (configuration not stated)	18.3 µM (active)
COc1cc(/C=N\NC(=O)CNC(=O)c2cccc([N+](=O)[O-])c2)ccc1O	inactive
CC(=O)Nc1cccc(OCC(=O)/C=C2\N(C)c3ccccc3C2(C)C)c1	18.3 µM (active)
C/C(=N/NC(=O)c1ccncc1)c1ccc2c(c1)OCO2	inactive
CCCN(CCC)c1ccc(C(O)c2nnc(-c3ccccc3)o2)cc1 (configuration not stated)	20.6 µM (active)
COc1cccc(-c2nc(CS(=O)(=O)CC(=O)NCCc3ccc(OC)c(OC)c3)c(C)o2)c1	inactive
COc1ccc(NC(=O)CN(C)C(=O)c2cccc(S(=O)(=O)N3CCN(c4ccccc4)CC3)c2)cc1	inactive
CCN(CC(=O)NC(C)C)C(=O)c1cc(S(=O)(=O)N2CCCCC2)ccc1N1CCCCC1	inactive
CCC(=O)Nc1ccc(C(=O)CSc2nnc(CNc3ccc(Cl)cc3)o2)cc1OC	11.6 µM (active)
CCS(=O)(=O)N1CCC(N2CCN(c3ccccc3)CC2)CC1	inactive
COc1ccc(Cc2nnc(SCC(=O)N(c3ccccc3)C(C)C)n(N)c2=O)cc1	inactive
Cc1cc(C)c2cc(CN(Cc3nnnn3Cc3ccc(F)cc3)C3CCCC3)c(=O)[nH]c2c1	inactive
CCn1c(=O)c2ccccc2n(CC(=O)N2CCCc3ccccc32)c1=O	inactive
CCN(CC)C(=O)[C@H]1CC(CC(=O)NCc2ccco2)C(=O)N2CCc3c([nH]c4ccccc34)[C@]12C (some centres not stated)	inactive
Cc1cccc(N2CC(C(=O)Nc3ccccc3N3CCCC3)CC2=O)c1C (configuration not stated)	inactive
O=C(NNC(=O)c1cccc(S(=O)(=O)Nc2ccc(Cl)cc2)c1)c1ccc(=O)[nH]c1	inactive
CCc1cc2c(N3CCN(c4nnc(CC)s4)CC3)ncnc2s1	18.4 µM (active)
Cc1nc2ccccc2c2oc(C(=O)NCC3CCCO3)cc12 (configuration not stated)	20.6 µM (active)
CC1(C)Oc2ccc3ccc(=O)oc3c2/C(=N/O)C1=O	inactive
Cc1ccc(-c2c[n+](CC(=O)Nc3ccccc3)c3n2CCC3)cc1	inactive

SMILES	Potency
CC(C)(C)n1nnnc1C(c1ccc(F)cc1)N1CCN(Cc2ccc3c(c2)OCO3)CC1 (configuration not stated)	inactive
CCc1ccc2nc(N(CCCN(C)C)C(=O)c3ccc4c(c3)OCCO4)sc2c1	inactive
FC(F)(F)c1nc(-c2ccccc2)ncc1-c1nnnn1-c1ccccc1	20.6 µM (active)
COc1ccc2oc(C(=O)N(CC(C)C)C3CCS(=O)(=O)C3)c(C)c2c1 (configuration not stated)	inactive
O=C(c1cccc(C(=O)N2CCN(c3ccc(F)cc3)CC2)c1)N1CCN(c2ccc(F)cc2)CC1	18.4 µM (active)
CN(CCC(=O)Nc1cc(S(=O)(=O)N(C)C)ccc1Cl)CC(=O)Nc1ccc(F)cc1	inactive
COc1ccc(Nc2cc(=O)oc3ccccc23)cc1	4.61 µM (active)
COc1ccc2ccccc2c1/C=N/NC(=O)c1cc(C)[nH]n1	inactive
Cc1ccc(CC(=O)N(C)CC(=O)N(CC(C)C)c2c(N)n(CC(C)C)c(=O)[nH]c2=O)cc1C	inactive
NC(=O)c1nsc(C(=O)N(CC(=O)NCc2ccc(F)cc2)Cc2ccco2)c1N	inactive
Cc1cc(F)ccc1NC(=S)NCCc1ccccc1	inactive
COc1ccc(-n2c(=O)[nH]c3cc(C(=O)NCCc4ccc(OC)c(OC)c4)ccc3c2=O)c(OC)c1	inactive
CCOC(=O)N1CCN(CC(=O)Nc2ccc(F)cc2)CC1	inactive
COc1ccc(NC(=S)NCc2cccs2)c(OC)c1	inactive
COc1cccc(CN(C)C(=O)CC23CC4CC(CC(C4)C2)C3)c1OC	inactive
COc1cccc(C(=O)Nc2nnc(S(=O)(=O)N3CCOCC3)s2)c1	inactive
CCOc1ccc(S(=O)(=O)Nc2cccc(C(=O)NCC3(N4CCCCC4)CCCCC3)c2)cc1	inactive
CCN(CC(=O)Nc1cc(Cl)ccc1C)C(=O)CSCc1ccccc1	inactive
CC(C)(C)NC(=O)C(c1ccc(Cl)cc1)N(CCO)C(=O)c1snc(C(N)=O)c1N (configuration not stated)	inactive
O=C(Nc1ccc(F)cc1)N1CCCC(c2nc3c(nnn3Cc3ccccc3Cl)c(=O)[nH]2)C1 (configuration not stated)	inactive
O=C(O)C1CCN(c2ccc([N+](=O)[O-])cc2[N+](=O)[O-])CC1	inactive
Cc1ccc(-c2nc(-c3cccnc3)sc2CC(=O)Nc2ccc(C)c(Cl)c2)cc1	16.4 µM (active)

— PubChem BioAssay AID504467 (National Center for Advancing Translational Sciences (NCATS), 2011)
